These results are taken from PubChem BioAssay (NCI).

Some test systems named below: SK-MEL-2 melanoma; EKVX NSCLC; SN12C renal; UO-31 renal; A498 renal; CCRF-CEM leukemia; MOLT-4 leukemia; SR leukemia; RPMI-8226 leukemia; OVCAR-8 ovarian; OVCAR-5 ovarian; OVCAR-4 ovarian; SK-OV-3 ovarian; IGROV1 ovarian; OVCAR-3 ovarian; HS 578T breast; NCI/ADR-RES ovarian; ACHN renal; CAKI-1 renal.
What all share (test): NCI-60 one-dose screen, 48 h (100 = growth as untreated, 0 = no growth, -100 = all killed)
What all share (settings): 10 µM unless noted

The panel holds about 83,000 compounds, 20% with a hit somewhere; the sample as a whole holds those more often.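 Method: cells in 96-well plates; compound added at one concentration; 48 h incubation; percent growth measured; values under 10 scored active.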 Values without a mark were called inactive. Activity calls are given as the source filed them.

Take `COc1cnc2c(c1)C(=O)c1c-2n(CCCN2CCCC2)c(=O)c2cc(F)ccc12`: the growth with SK-MEL-2 melanoma was 23.1%; in the assay with EKVX NSCLC, 4.91% (active); with SN12C renal it was 9.02% (active); in the assay on UO-31 renal, -96.2% (active); in the assay on A498 renal it was -92.8% (active); in the assay with CCRF-CEM leukemia it was 0.937% (active). For the same compound, the growth in the assay with MOLT-4 leukemia was -19.5% (active); in the assay on SR leukemia, -9.13% (active); with RPMI-8226 leukemia it was -22.8% (active); with OVCAR-8 ovarian, -13.3% (active); in the assay with OVCAR-5 ovarian it was 5.78% (active); in the assay with OVCAR-4 ovarian, 4.61% (active). In addition, the growth with SK-OV-3 ovarian was -24.6% (active); with IGROV1 ovarian it was 4.37% (active); in the assay on OVCAR-3 ovarian, -29.1% (active); with HS 578T breast, 23.8%; in the assay on NCI/ADR-RES ovarian it was -3.22% (active).
With `Cc1n(Cc2ccc3ccccc3c2)c2ccccc2[n+]1Cc1ccc2ccccc2c1`, the growth was -74.6% (active) in the assay on SK-MEL-2 melanoma; 9.57% (active) in the assay on EKVX NSCLC; -44.2% (active) in the assay with SN12C renal; 30.7% with UO-31 renal; 25.3% in the assay with ACHN renal; -11.5% (active) in the assay on A498 renal. Further, the growth in the assay on CCRF-CEM leukemia is -45.1% (active); in the assay on MOLT-4 leukemia it was -54.7% (active); in the assay on SR leukemia, -35.5% (active); in the assay with RPMI-8226 leukemia it was -57.7% (active); in the assay with OVCAR-8 ovarian it was -31.1% (active); in the assay on OVCAR-5 ovarian, -46.4% (active). In addition, the growth is -7.76% (active) in the assay on OVCAR-4 ovarian; -18.4% (active) in the assay on SK-OV-3 ovarian; -61.8% (active) with IGROV1 ovarian; -78.1% (active) in the assay on OVCAR-3 ovarian; -0.489% (active) with HS 578T breast; 82.4% with NCI/ADR-RES ovarian.
In the case of `CNCCCn1c2c(c3ccc(F)cc3c1=O)C(=O)c1cc(OC)cnc1-2`, the growth with SK-MEL-2 melanoma was -9.66% (active); in the assay with EKVX NSCLC it was -13.2% (active); in the assay on SN12C renal, 6.91% (active); with UO-31 renal, -89.3% (active); with A498 renal, -87.6% (active); with CCRF-CEM leukemia, 1.24% (active). In addition, the growth in the assay on MOLT-4 leukemia is -19.8% (active); in the assay on SR leukemia it was -9.31% (active); with RPMI-8226 leukemia it was -20.4% (active); in the assay on OVCAR-8 ovarian it was -19.8% (active); in the assay on OVCAR-5 ovarian, -8.53% (active); with OVCAR-4 ovarian, -5.91% (active). Further, the growth was -24.5% (active) with SK-OV-3 ovarian; 11.4% in the assay on IGROV1 ovarian; -11.4% (active) in the assay on OVCAR-3 ovarian; 22.1% in the assay with HS 578T breast; 3.1% (active) with NCI/ADR-RES ovarian.
As for `O=CN1N=C(c2ccc(Nc3ccnc4cc(Cl)ccc34)cc2)CC1c1ccc(Cl)cc1` (stereo not given), the growth with SK-MEL-2 melanoma is 52.1%; in the assay on EKVX NSCLC it was 40.5%; in the assay with SN12C renal, 36.1%; with UO-31 renal, 20.6%; with CAKI-1 renal, 39.4%; in the assay with A498 renal it was 34.6%. Moreover, the growth in the assay with CCRF-CEM leukemia was 6.48% (active); in the assay on MOLT-4 leukemia, 7.23% (active); in the assay on SR leukemia it was -23.3% (active); in the assay on RPMI-8226 leukemia, 4.55% (active); with OVCAR-8 ovarian, 33.1%; in the assay with OVCAR-5 ovarian, 41.9%. The growth in the assay on OVCAR-4 ovarian is 38.1%; in the assay with SK-OV-3 ovarian, 4.28% (active); in the assay on IGROV1 ovarian it was 27.3%; in the assay on OVCAR-3 ovarian, -24.1% (active); in the assay with HS 578T breast, 28.1%; in the assay with NCI/ADR-RES ovarian it was 0.514% (active).
`NS(=O)(=O)N(c1cc(C(F)(F)F)cc(C(F)(F)F)c1)C1CCN(Cc2ccc(C(F)(F)F)cc2)CC1`: the growth in the assay with SK-MEL-2 melanoma was 28%; in the assay on EKVX NSCLC it was 16.2%; with SN12C renal, 55.1%; with UO-31 renal, 64.6%; in the assay with ACHN renal it was 69.5%; in the assay on CAKI-1 renal, 66.2%. Also, the growth with A498 renal was 28.2%; with CCRF-CEM leukemia it was 23.6%; in the assay on MOLT-4 leukemia it was 20.3%; with SR leukemia it was -6.79% (active); in the assay on RPMI-8226 leukemia, 31.7%; with OVCAR-5 ovarian, 38.6%. Moreover, the growth with OVCAR-4 ovarian was 31.6%; with SK-OV-3 ovarian it was 4.55% (active); in the assay with IGROV1 ovarian, 21.7%; with OVCAR-3 ovarian, 15%; with HS 578T breast, 25.2%; with NCI/ADR-RES ovarian, 58.2%.
As to `COc1cnc2c(c1)C(=O)c1c-2n(CCCNC2=NCCS2)c(=O)c2cc(F)ccc12`, the growth in the assay on SK-MEL-2 melanoma was 90.7%; in the assay on EKVX NSCLC, 67.5%; in the assay on SN12C renal, 36.7%; in the assay on UO-31 renal, 15.9%; in the assay with ACHN renal, 6.18% (active); in the assay on A498 renal, -52.4% (active). The growth with CCRF-CEM leukemia was 0.88% (active); in the assay on MOLT-4 leukemia, 0.0786% (active); with SR leukemia, -8.78% (active); in the assay with RPMI-8226 leukemia, -14.3% (active); in the assay with OVCAR-8 ovarian, 31.3%; in the assay with OVCAR-5 ovarian, 53.2%. For the same compound, the growth was 63.1% with OVCAR-4 ovarian; 11.1% in the assay with SK-OV-3 ovarian; 38% with IGROV1 ovarian; 32.6% in the assay with OVCAR-3 ovarian; 65.5% in the assay on HS 578T breast; 34.6% in the assay with NCI/ADR-RES ovarian.
With `COc1ccc(OC)c(CCn2cncc2-c2c[nH]c3cc(Br)ccc23)c1`, the growth in the assay on SK-MEL-2 melanoma is 7.7% (active); in the assay on EKVX NSCLC, 35.3%; in the assay on SN12C renal it was 49.5%; with UO-31 renal it was 39.5%; in the assay with ACHN renal, 58.3%; in the assay with CAKI-1 renal it was 35.5%. Further, the growth with CCRF-CEM leukemia was 36.8%; in the assay with MOLT-4 leukemia, 16.2%; with SR leukemia it was 13.6%; in the assay with RPMI-8226 leukemia, 16.7%; in the assay with OVCAR-8 ovarian it was 24.7%; with OVCAR-5 ovarian, 79.5%. Further, the growth with OVCAR-4 ovarian is 21.6%; in the assay on SK-OV-3 ovarian it was 38.8%; with OVCAR-3 ovarian, 32.7%; in the assay with HS 578T breast it was 59.8%; in the assay on NCI/ADR-RES ovarian, 19.4%.
For the compound `CN(C)CCCN=c1cc2c(=O)n(CCCN(C)C)c(=O)c3c(NCCCN(C)C)cc4c(O)n(CCCN(C)C)c(=O)c1c4c3-2`, the growth in the assay on SK-MEL-2 melanoma is -9.31% (active); in the assay with EKVX NSCLC, -18.4% (active); in the assay with SN12C renal, 9.31% (active); with UO-31 renal, -26.6% (active); with ACHN renal it was -41.6% (active); in the assay on CAKI-1 renal, 4.58% (active). Also, the growth with A498 renal is -64.8% (active); in the assay with CCRF-CEM leukemia, 10.8%; in the assay on MOLT-4 leukemia, 25.1%; with SR leukemia it was 6.3% (active); in the assay on OVCAR-8 ovarian it was 5.35% (active); with OVCAR-5 ovarian it was 0.732% (active). The growth is -4.23% (active) in the assay on SK-OV-3 ovarian; -24.6% (active) with IGROV1 ovarian; -39.1% (active) in the assay on OVCAR-3 ovarian; -11.2% (active) in the assay with HS 578T breast; 52.2% in the assay on NCI/ADR-RES ovarian.
